Screens (PubChem BioAssay)
Granule exo inh: blocks lytic granule exocytosis; TALL-104 LAMP-1 surface exposure, flow cytometry; cells stimulated with thapsigargin and PMA; 360,000 tested, 0.66% active; inhibition, % at 10 µM;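 active = inhibition above about 55%, limit read from the data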
VLA-4 inh: inhibition in a human VLA-4 binding assay; P13612; VLA-4 expressing cells, ligand binding flow cytometry; inhibition, % (about 7 µM as worked out from the volumes in the protocol); 330,000 tested, 0.2% active; AID 2557; in the data active = inhibition above about 50%
NR1D1 modulator: modulators of human Rev-erb alpha DNA binding; activity, % at 10 µM; P20393; 370,000 tested, 0.79% active; AID 1259318; Rev-erbα–FITC-DNA binding, fluorescence polarization, 90 min;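 active = activity above about 14%, limit read from the data; passing the limit was not always enough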;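 also: 0% = DMSO wells with 35 nM protein and 100% = DMSO wells with 750 nM protein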
PG9 binder: PG9 antibody binding by small molecule | TR-FRET gp120-PG9 antibody binding | inhibition, % at 6.7 µM | 360,000 tested, 0.43% active | AID 624416; in the data active = inhibition above about 8.5%
ABCB6 inh 2: inhibitors of human ABC transporter ABCB6. K562-ABCB6 porphyrin accumulation, flow cytometry, 1 h; hits give low values. Q9NP58. 360,000 tested, 0.19% active. fluorescence ratio to DMSO, % at 10 µM. AID 602162;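 active = fluorescence ratio to DMSO below 75%, the collection mean minus 3 SD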;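 also: signal is porphyrin accumulated inside mitochondria; 100% equals median channel fluorescence of DMSO control wells; lower ratio means ABCB6 inhibition with less porphyrin fluorescence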
Exocytosis CP01: blocks lytic granule exocytosis; 1,500 tested, 11% active; TALL-104 cells, LAMP-1 externalization, flow cytometry; stimulated with PMA plus thapsigargin; inhibition, % at 10 µM; shares compounds with Granule exo inh; in the data active = inhibition above about 60%;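 also: 0% = stimulated vehicle wells and 100% = unstimulated wells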
* hit, by the source's call; · = not tested or not shown. Compounds with a hit are over-represented: about 2% of the library has one in this group of screens.

SMILES	Granule exo inh	VLA-4 inh	NR1D1 modulator	PG9 binder	ABCB6 inh 2	Exocytosis CP01
COc1ccccc1NC(=O)C1(c2ccccc2)CCCC1	85*	0	·	-1	94	-3
Nc1c(C(=O)N2CCOCC2)cnn1Cc1ccccc1	·	·	4	·	·	·
COc1ccc(-c2cc(NC(C)=O)c3ncc(-c4ccccc4)n3c2)c(OC)c1	94*	·	-6	0	100	96*
O=c1ccn(C2CC(O)C(COC(c3ccccc3)(c3ccccc3)c3ccccc3)O2)c(=O)[nH]1 (configuration not stated)	·	·	-2	-2	·	·
COc1ccc(CCN2C(=O)c3ccccc3NC2c2cc(Cl)c(O)c(OC)c2)cc1 (configuration not stated)	77*	-4	-7	-3	102	-3
CN(C)C1C(=O)C(C(=O)NCN2CCCC2)=C(O)C2(O)C(=O)C3=C(O)c4c(O)cccc4C(C)(O)C3CC12 (configuration not stated)	·	·	-8	·	·	·
Cn1c(=O)oc2ccc(S(=O)(=O)Nc3ccc(Cl)cc3[N+](=O)[O-])cc21	·	·	-2	0	·	·
Cc1ccc(NC(=O)NCC2CCN(Cc3cccc(Cl)c3)CC2)cc1Cl	44	11	-5	0	104	·
Cn1ccc(-c2ccccc2)c(C#N)c1=O	2	0	3	0	93	·
COc1ccc(OC)c(-c2csc(NC(=O)c3ccc(F)cc3)n2)c1	80*	7	3	0	102	-4
O=C(C1=C[C@@H](c2coc3ccccc3c2=O)C[C@@H](OCCCCO)O1)N1CCOCC1	66*	-2	8	-3	96	-14
OC(c1ccccc1)(c1ccc(F)cc1)C(c1ccccc1)N1CCOCC1 (configuration not stated)	98*	2	·	·	109	10
C=CCN1C(=O)[C@@H](CC(=O)NCCCC)[C@]2(C(=O)OC)CCCCC=C12	·	·	0	·	·	·
Cc1cc(CNC(=O)COc2ccccc2)c2ccccc2n1	-2	·	-11	1	87	·
CCCOc1ccc(C(=O)CCN2CCCCC2)cc1	22	10	-3	-1	100	·
O=C(Nc1ccc(CN2CCOCC2)cc1)c1ccc(-c2cccc(Cl)c2)o1	1	-17	0	0	97	·
CCOC(=O)C1(Cc2ccccc2)CCN(Cc2ccnc3ccccc23)CC1	·	·	-4	·	·	·
Cc1c(CCOC(=O)c2cc([N+](=O)[O-])cc([N+](=O)[O-])c2)sc[n+]1CC(=O)c1ccccc1	-2	1	1	0	97	·
COCCCNC(=O)c1ccc(Cn2c(=O)c3ccccc3n(Cc3ccc(Br)cc3)c2=O)cc1	·	·	5	·	·	·
O=C(Nc1ccc2nc(-c3cccs3)c(-c3cccs3)nc2c1)N1CCOCC1	101*	7	7	-1	108	99*
N=c1n(CCN2CCCCC2)c2ccccc2n1CC(=O)c1ccc(Cl)c(Cl)c1	83*	21	5	3	97	47
Cc1nc2ccccc2n1CC(O)Cn1c2ccccc2c2ccccc21 (configuration not stated)	58*	-1	6	2	100	-10
CC1(c2nnc(Cc3ccccc3)o2)CC(c2cccnc2)=NO1 (configuration not stated)	68*	·	-1	-1	99	-14
C=CCn1c(C)nnc1SCC(=O)Nc1oc(C)c2c(C)n[nH]c(=O)c12	80*	6	2	0	97	-12
Cc1cc2nc(-c3ccco3)c(Cc3cccc(Cl)c3)n2c(C)c1Br	73*	·	-25	1	107	2
CC(OC(=O)c1cc2sccc2n1C)C(=O)NCc1cccs1 (configuration not stated)	2	13	-3	-1	85	·
CCC(NC(=O)c1cccc2c1C(=O)N(Cc1cccnc1)C2)c1ccccc1 (configuration not stated)	·	·	-1	·	·	·
CCOC(=O)N1CCN(S(=O)(=O)c2ccc(C(=O)N(CCCN(C)C)c3nc4ccc(CC)cc4s3)cc2)CC1	62*	2	7	-1	94	-3
CCc1ccc2nc(N(CCCN(C)C)C(=O)c3ccc(S(=O)(=O)N4CCCc5ccccc54)cc3)sc2c1	56*	9	4	-1	100	23
